Assay results as given in the supplement of paper PMC8728848.
About 410 targets per protein were measured; listed, in parts, are those with the strongest signals and a random draw of the rest.

How the values were obtained:
Assay in all cases: glycan array binding signal (z-score within array); higher = stronger binding
Conditions in all cases: glycan notation: IUPAC condensed, linker removed
[1] = molecular target: Glc(a1-6)Glc(a1-6)Glc(a1-6)Glc(a1-6)Glc
In short: (§1)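 Columns mapping to the same glycan were averaged after glycan names were converted to IUPAC-condensed notation. The data come from 3228 arrays in the Consortium for Functional Glycomics database, limited to those with an available protein sequence. Binding is reported as a within-array Z-score averaged across arrays of one protein sequence and across linkers.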

[2] = molecular target: Glc(a1-6)Glc(a1-6)Glc(a1-6)Glc(a1-6)Glc(a1-6)Glc(a1-6)Glc
In short: as §1

[3] = molecular target: Glc(a1-6)Glc(a1-6)Glc(a1-6)Glc(a1-6)Glc(a1-6)Glc(a1-6)Glc(a1-6)Glc(a1-6)Glc(a1-6)Glc(a1-6)Glc(a1-6)Glc(a1-6)Glc
In short: as §1

[4] = molecular target: Glc(b1-3)Glc(b1-3)Glc(b1-3)Glc(b1-3)Glc
In short: as §1

[5] = molecular target: Glc(b1-3)Glc(b1-3)Glc(b1-3)Glc(b1-3)Glc(b1-3)Glc(b1-3)Glc
In short: as §1

Glc(b1-4)Glc = molecular target: Glc(b1-4)Glc
In short: as §1

[6] = molecular target: Glc(b1-6)Glc(b1-6)Glc(b1-6)Glc(b1-6)Glc(b1-6)Glc(b1-6)Glc(b1-6)Glc(b1-6)Glc(b1-6)Glc(b1-6)Glc(b1-6)Glc
In short: as §1

GlcA(b1-3)Gal = molecular target: GlcA(b1-3)Gal
In short: as §1

[7] = molecular target: GlcA(b1-3)Gal(b1-4)GlcNAc(b1-3)Gal(b1-4)Glc
In short: as §1

[8] = molecular target: GlcA(b1-3)GlcNAc(b1-4)GlcA(b1-3)GlcNAc
In short: as §1

[9] = molecular target: GlcA3S(b1-3)Gal(b1-4)GlcNAc(b1-3)Gal(b1-4)Glc
In short: as §1

[10] = molecular target: GlcNAc(a1-4)Gal(b1-3)[Fuc(a1-2)]Gal
In short: as §1

[11] = molecular target: GlcNAc(a1-4)Gal(b1-4)GlcNAc
In short: as §1

[12] = molecular target: GlcNAc(a1-4)Gal(b1-4)GlcNAc(b1-3)Gal(b1-4)[Fuc(a1-3)]GlcNAc(b1-3)Gal(b1-4)[Fuc(a1-3)]GlcNAc
In short: as §1

GlcNAc(b1-3)Gal(b1-4)Glc = molecular target: GlcNAc(b1-3)Gal(b1-4)Glc
In short: as §1

[13] = molecular target: GlcNAc(b1-3)Gal(b1-4)GlcNAc(b1-2)Man(a1-3)[GlcNAc(b1-3)Gal(b1-4)GlcNAc(b1-2)Man(a1-6)]Man(b1-4)GlcNAc(b1-4)[Fuc(a1-6)]GlcNAc
In short: as §1

[14] = molecular target: GlcNAc(b1-3)Gal(b1-4)GlcNAc(b1-3)Gal(b1-4)GlcNAc(b1-3)Gal(b1-4)GlcNAc(b1-3)Gal(b1-4)GlcNAc(b1-2)Man(a1-3)[GlcNAc(b1-3)Gal(b1-4)GlcNAc(b1-3)Gal(b1-4)GlcNAc(b1-3)Gal(b1-4)GlcNAc(b1-3)Gal(b1-4)GlcNAc(b1-2)Man(a1-6)]Man(b1-4)GlcNAc(b1-4)[Fuc(a1-6)]GlcNAc
In short: as §1

Kdn(a2-6)Gal = molecular target: Kdn(a2-6)Gal
In short: as §1

Man(a1-2)Man = molecular target: Man(a1-2)Man
In short: as §1

[15] = molecular target: Man(a1-2)Man(a1-6)[Man(a1-3)]Man(a1-6)[Man(a1-2)Man(a1-2)Man(a1-3)]Man
In short: as §1

[16] = molecular target: Man(a1-3)[Man(a1-6)]Man(a1-6)[Man(a1-3)]Man(b1-4)GlcNAc(b1-4)GlcNAc
In short: as §1

[17] = molecular target: Neu5Ac(a2-3)Gal(b1-3)GlcNAc(b1-4)Gal(b1-4)Glc
In short: as §1

[18] = molecular target: Neu5Ac(a2-3)Gal(b1-3)GlcNAc6S
In short: as §1

[19] = molecular target: Neu5Ac(a2-3)Gal(b1-4)[Fuc(a1-3)]GlcNAc(b1-3)GalNAc
In short: as §1

[20] = molecular target: Neu5Ac(a2-3)Gal(b1-4)[Fuc(a1-3)]GlcNAc(b1-4)GalNAc(b1-3)Gal(b1-4)Glc
In short: as §1

[21] = molecular target: Neu5Ac(a2-3)Gal(b1-4)[Fuc2Me(a1-3)]GlcNAc(b1-3)Gal
In short: as §1

[22] = molecular target: Neu5Ac(a2-3)Gal6S(b1-4)[Fuc(a1-3)]GlcNAc
In short: as §1

[23] = molecular target: Neu5Ac(a2-6)Gal(b1-3)GlcNAc(b1-3)[Fuc(a1-3)[Gal(b1-4)]GlcNAc(b1-6)]Gal(b1-4)Glc
In short: as §1

[24] = molecular target: Neu5Ac(a2-6)Gal(b1-4)GlcNAc(b1-2)Man(a1-3)[Neu5Ac(a2-3)Gal(b1-4)GlcNAc(b1-2)Man(a1-6)]Man(b1-4)GlcNAc(b1-4)GlcNAc
In short: as §1

[25] = molecular target: Neu5Ac(a2-6)Gal(b1-4)GlcNAc(b1-3)Gal(b1-4)GlcNAc(b1-3)GalNAc
In short: as §1

[26] = molecular target: Neu5Ac(a2-6)Gal(b1-4)GlcNAc(b1-3)Gal(b1-4)[Fuc(a1-3)]GlcNAc(b1-3)Gal(b1-4)[Fuc(a1-3)]GlcNAc
In short: as §1

[27] = molecular target: Neu5Ac(a2-8)Neu5Ac(a2-3)[Gal(b1-3)GalNAc(b1-4)]Gal(b1-4)Glc
In short: as §1

[28] = molecular target: Neu5Ac(a2-8)Neu5Ac(a2-8)Neu5Ac(a2-3)[Gal(b1-3)GalNAc(b1-4)]Gal(b1-4)Glc
In short: as §1

[29] = molecular target: Neu5Ac(b2-6)Gal(b1-4)GlcNAc
In short: as §1

Neu5Ac(b2-6)GalNAc = molecular target: Neu5Ac(b2-6)GalNAc
In short: as §1

[30] = molecular target: Neu5Ac9Ac(a2-3)Gal(b1-3)GlcNAc
In short: as §1

[31] = molecular target: Neu5Gc(a2-8)Neu5Ac(a2-3)Gal(b1-4)GlcNAc
In short: as §1

[32] = molecular target: Xyl(b1-2)[Man(a1-3)][Man(a1-6)]Man(b1-4)GlcNAc(b1-4)[Fuc(a1-3)]GlcNAc
In short: as §1

B1: CLEC5A (Homo sapiens), Q9NY25 (protein)
chain: MNWHMIISGLIVVVLKVVGMTLFLLYFPQIFNKSNDGFTTTRSYGTVSQIFGSSSPSPNGFITTRSYGTVCPKDWEFYQARCFFLSTSESSWNESRDFCKGKGSTLAIVNTPEKLKFLQDITDAEKYFIGLIYHREEKRWRWINNSVFNGNVTNQNQNFNCATIGLTKTFDAASCDISYRRICEKNAK
[1]
  glycan array binding signal (z-score): -0.32
[2]
  glycan array binding signal (z-score): 1.51
[3]
  glycan array binding signal (z-score): 2.19
[4]
  glycan array binding signal (z-score): 6.52
[5]
  glycan array binding signal (z-score): 1.8
Glc(b1-4)Glc
  glycan array binding signal (z-score): -0.371
[6]
  glycan array binding signal (z-score): 1.8
GlcA(b1-3)Gal
  glycan array binding signal (z-score): -0.34
[7]
  glycan array binding signal (z-score): -0.32
[8]
  glycan array binding signal (z-score): -0.32
[9]
  glycan array binding signal (z-score): -0.074
[10]
  glycan array binding signal (z-score): -0.32
[11]
  glycan array binding signal (z-score): -0.125
[12]
  glycan array binding signal (z-score): 1.74
GlcNAc(b1-3)Gal(b1-4)Glc
  glycan array binding signal (z-score): 6.6
[13]
  glycan array binding signal (z-score): -0.014
[14]
  glycan array binding signal (z-score): 1.7
Kdn(a2-6)Gal
  glycan array binding signal (z-score): -0.32
Man(a1-2)Man
  glycan array binding signal (z-score): 1.03
[15]
  glycan array binding signal (z-score): -0.249
[16]
  glycan array binding signal (z-score): 0.488
[17]
  glycan array binding signal (z-score): -0.012
[18]
  glycan array binding signal (z-score): 0.026
[19]
  glycan array binding signal (z-score): 1.67
[20]
  glycan array binding signal (z-score): -0.32
[21]
  glycan array binding signal (z-score): 0.548
[22]
  glycan array binding signal (z-score): 0.366
[23]
  glycan array binding signal (z-score): 0.258
[24]
  glycan array binding signal (z-score): -0.161
[25]
  glycan array binding signal (z-score): -0.189
[26]
  glycan array binding signal (z-score): -0.16
[27]
  glycan array binding signal (z-score): -0.133
[28]
  glycan array binding signal (z-score): -0.191
[29]
  glycan array binding signal (z-score): -0.302
Neu5Ac(b2-6)GalNAc
  glycan array binding signal (z-score): -0.184
[30]
  glycan array binding signal (z-score): -0.191
[31]
  glycan array binding signal (z-score): -0.121
[32]
  glycan array binding signal (z-score): -0.32
